According to PubChem BioAssay (NCI):
About 79,000 compounds went through this panel and 15% of them were active in at least one assay; those are over-represented in the sample as a whole. Activity calls are given as the source filed them. Rule as the data show it: active = growth inhibition above about 70%; inactive = the rest.

How the values were obtained:
[1] = NCI Yeast Anticancer Drug Screen. Data for the rad52 strain (AID 147);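 also: 0% = growth of vehicle-treated control cultures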; details: S. cerevisiae rad52 mutant growth inhibition, active compounds read high
In short: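 Yeast strain carrying a DNA damage repair alteration was exposed to test compounds. Growth inhibition was measured relative to vehicle-treated controls.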

[2] = NCI Yeast Anticancer Drug Screen. Data for the wt1 strain (AID 149);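 also: 0% = growth of vehicle-treated wt1 cultures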; details: S. cerevisiae wt1 strain (SPY 50644) growth inhibition, active compounds read high
In short: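 wt1 yeast, compound-treated; % growth inhibition vs vehicle control.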

[3] = NCI Yeast Anticancer Drug Screen. Data for the rad50EPP+ strain (AID 151);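 also: 0% = growth of vehicle-treated control cultures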; details: S. cerevisiae rad50 mutant strain, active compounds read high
In short: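 Yeast strain carrying rad50 alteration (rad50EPP+) exposed to compounds; growth inhibition measured relative to vehicle-treated controls.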

[4] = NCI Yeast Anticancer Drug Screen. Data for the rad50 strain (AID 155);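 also: 0% = growth of vehicle-only cultures of the same strain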; details: S. cerevisiae rad50 strain growth inhibition, active compounds read high
In short: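 Genetically altered yeast (DNA repair pathway); compound treatment; growth inhibition vs vehicle ctrl.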

[5] = NCI Yeast Anticancer Drug Screen. Data for the mec2-1 strain (AID 157); details: S. cerevisiae mec2-1 strain, active compounds read high
In short: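 mec2-1 yeast strain, carrying an alteration in DNA damage repair or cell cycle control, was exposed to compounds; growth inhibition was measured relative to vehicle-treated controls.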

[6] = NCI Yeast Anticancer Drug Screen. Data for the rad14 strain (AID 159);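 also: 0% = growth of vehicle-treated control cultures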; details: S. cerevisiae rad14 strain growth inhibition, active compounds read high
In short: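 Test compounds were applied to a repair-deficient yeast strain. Its growth was then compared with that of cultures given vehicle alone, and inhibition was expressed relative to those controls.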

[7] = NCI Yeast Anticancer Drug Screen. Data for the sgs1 mgt1 strain (AID 161);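 also: 0% = growth of cultures given vehicle only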; details: S. cerevisiae sgs1 mgt1 strain, active compounds read high
In short: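 Yeast cells carrying a defined DNA-repair defect were exposed to test compounds. Growth inhibition was measured relative to vehicle-treated controls.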

[8] = NCI Yeast Anticancer Drug Screen. Data for the CLN2oe strain (AID 163);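 also: 0% = growth of vehicle-only control cultures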; details: S. cerevisiae CLN2oe strain, active compounds read high
In short: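 Yeast cells carrying a defined cell-cycle control alteration were exposed to test compounds. Growth inhibition was scored against vehicle-treated control cultures.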

[9] = NCI Yeast Anticancer Drug Screen. Data for the cln2 rad14 strain (AID 165);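 also: 0% = growth equal to vehicle treated cultures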; details: S. cerevisiae cln2 rad14 strain, active compounds read high
In short: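 Yeast carrying cln2 and rad14 alterations (cell cycle control and DNA damage repair) were exposed to compounds. Growth inhibition was measured against vehicle-treated controls.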

[10] = NCI Yeast Anticancer Drug Screen. Data for the bub3 strain (AID 167); details: S. cerevisiae bub3 mutant strain, active compounds read high
In short: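 Yeast carrying a defined mutation is treated with each compound, and growth is compared with that of vehicle-exposed cells to give inhibition.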

[11] = NCI Yeast Anticancer Drug Screen. Data for the wt2 strain (AID 169);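 also: 0% = growth of vehicle-treated yeast cultures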; details: S. cerevisiae wt2 strain growth inhibition, active compounds read high
In short: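 Yeast cells were exposed to test compounds, and growth inhibition was measured relative to vehicle-treated controls.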

[12] = NCI Yeast Anticancer Drug Screen. Data for the mlh1 strain (AID 171);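 also: 0% = growth of vehicle-treated control cultures of the same strain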; details: S. cerevisiae mlh1 strain growth inhibition, active compounds read high
In short: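 Yeast carrying a defined genetic alteration in DNA damage repair or cell cycle control were exposed to test compounds. Growth inhibition was measured relative to vehicle-treated controls.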

[13] = NCI Yeast Anticancer Drug Screen. Data for the sgs1 strain (AID 173);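 also: 0% = growth of vehicle-only control cultures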; details: S. cerevisiae sgs1 mutant, active compounds read high
In short: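 Yeast mutant strains carrying defined defects in DNA damage repair or cell cycle control were exposed to test compounds. Growth inhibition was scored against vehicle-treated controls.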

[14] = NCI Yeast Anticancer Drug Screen. Data for the mlh1 rad18 strain (AID 175); details: S. cerevisiae mlh1 rad18 strain growth inhibition, active compounds read high
In short: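 Growth inhibition of the yeast strain was measured after compound exposure and expressed relative to vehicle-treated controls. The strain carries defined defects in DNA damage repair.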

[15] = NCI Yeast Anticancer Drug Screen. Data for the rad18 strain (AID 177); details: S. cerevisiae rad18 mutant growth inhibition, active compounds read high
In short: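 Yeast carrying a defined DNA damage repair alteration were exposed to compounds. Growth inhibition was expressed relative to vehicle-treated controls.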

[16] = at 5.0 µM (retest, dose inferred, filed as 0.5)
[17] = at 50.0 µM (retest, dose inferred, filed as 5.0)

Measured: growth inhibition

O=C(N/N=C\c1c(Cl)cccc1Cl)N/N=C/c1c(Cl)cccc1Cl
active: [4]; [17] 97% | [5]; [17] 98% | [9]; [17] 70% | [14]; [17] 88%
inactive: [1]; at 1.2 µM 14% | [1]; at 3.7 µM 14% | [1]; at 11.0 µM 23% | [1]; at 33.0 µM 22% | [1]; at 100.0 µM 25% | [2]; at 1.2 µM -2% | [2]; at 3.7 µM 8% | [2]; at 11.0 µM 4% | [2]; at 33.0 µM 17% | [2]; at 100.0 µM 29% | [3]; at 1.2 µM 7% | [3]; at 3.7 µM 19% | [3]; at 11.0 µM 10% | [3]; at 33.0 µM 2% | [3]; at 100.0 µM 5% | [4]; at 1.2 µM 14% | [4]; at 3.7 µM 12% | [4]; [16] 30% | [4]; at 11.0 µM 21% | [4]; at 33.0 µM 14% | [4]; at 50.0 µM -7.7% | [4]; at 100.0 µM 5% | [5]; at 1.2 µM 21% | [5]; at 3.7 µM 25% | [5]; [16] 35% | [5]; at 11.0 µM 12% | [5]; at 33.0 µM 0% | [5]; at 50.0 µM -13.8% | [5]; at 100.0 µM 3% | [6]; at 1.2 µM -4% | [6]; at 3.7 µM -21% | [6]; at 11.0 µM 8% | [6]; at 33.0 µM -7% | [6]; at 100.0 µM -12% | [7]; [16] -13% | [7]; [17] 29% | [7]; at 50.0 µM 9.15% | [8]; at 1.2 µM -8% | [8]; at 3.7 µM -12% | [8]; at 11.0 µM -21% | [8]; at 33.0 µM -8% | [8]; at 100.0 µM -10% | [9]; [16] 49% | [9]; at 50.0 µM 13.7% | [10]; at 1.2 µM 6% | [10]; at 3.7 µM 11% | [10]; [16] 36% | [10]; at 11.0 µM -3% | [10]; at 33.0 µM 0% | [10]; [17] 58% | [10]; at 50.0 µM 12.2% | [10]; at 100.0 µM 1% | [11]; at 1.2 µM 11% | [11]; at 3.7 µM 7% | [11]; at 11.0 µM 7% | [11]; at 33.0 µM -3% | [11]; at 100.0 µM 17% | [12]; at 1.2 µM -13% | [12]; at 3.7 µM -7% | [12]; at 11.0 µM -3% | [12]; at 33.0 µM -9% | [12]; at 100.0 µM -8% | [13]; at 1.2 µM 8% | [13]; at 3.7 µM 1% | [13]; at 11.0 µM 19% | [13]; at 33.0 µM 10% | [13]; at 100.0 µM 5% | [14]; [16] 38% | [14]; at 50.0 µM 55.9%

O=C1C=CC(=O)N1c1ccc(I)cc1
inactive: [1]; at 1.2 µM 12% | [1]; at 3.7 µM 26% | [2]; at 1.2 µM -9% | [2]; at 3.7 µM 33% | [3]; at 1.2 µM 59% | [4]; at 1.2 µM 21% | [4]; at 3.7 µM 37% | [4]; [16] 26% | [4]; [17] 54% | [5]; at 1.2 µM 12% | [5]; at 3.7 µM 41% | [5]; [16] 31% | [5]; [17] 65% | [6]; at 1.2 µM 11% | [6]; at 3.7 µM 28% | [8]; at 1.2 µM 13% | [8]; at 3.7 µM 26% | [9]; [16] 56% | [10]; at 1.2 µM 5% | [10]; at 3.7 µM 15% | [11]; at 1.2 µM -2% | [11]; at 3.7 µM 16% | [12]; at 1.2 µM 13% | [12]; at 3.7 µM 40% | [13]; at 1.2 µM 29% | [14]; [16] 17% | [15]; at 1.2 µM 27% | [15]; at 3.7 µM 35% | [15]; at 11.0 µM 49%
active: [1]; at 11.0 µM 97% | [1]; at 33.0 µM 99% | [1]; at 100.0 µM 98% | [2]; at 11.0 µM 96% | [2]; at 33.0 µM 99% | [2]; at 100.0 µM 98% | [3]; at 3.7 µM 70% | [3]; at 11.0 µM 99% | [3]; at 33.0 µM 100% | [3]; at 100.0 µM 99% | [4]; at 11.0 µM 96% | [4]; at 33.0 µM 98% | [4]; at 50.0 µM 92% | [4]; at 100.0 µM 98% | [5]; at 11.0 µM 99% | [5]; at 33.0 µM 99% | [5]; at 50.0 µM 93.7% | [5]; at 100.0 µM 100% | [6]; at 11.0 µM 97% | [6]; at 33.0 µM 99% | [6]; at 100.0 µM 98% | [7]; [16] 97% | [7]; [17] 100% | [7]; at 50.0 µM 93.6% | [8]; at 11.0 µM 96% | [8]; at 33.0 µM 100% | [8]; at 100.0 µM 99% | [9]; [17] 100% | [9]; at 50.0 µM 92.1% | [10]; [16] 100% | [10]; at 11.0 µM 98% | [10]; at 33.0 µM 99% | [10]; [17] 99% | [10]; at 50.0 µM 92.4% | [10]; at 100.0 µM 98% | [11]; at 11.0 µM 81% | [11]; at 33.0 µM 100% | [11]; at 100.0 µM 99% | [12]; at 11.0 µM 98% | [12]; at 33.0 µM 100% | [12]; at 100.0 µM 99% | [13]; at 3.7 µM 76% | [13]; at 11.0 µM 100% | [13]; at 33.0 µM 100% | [13]; at 100.0 µM 100% | [14]; [17] 72% | [14]; at 50.0 µM 92.2% | [15]; at 33.0 µM 99% | [15]; at 100.0 µM 99%

C/C=C/[P+](c1ccccc1)(c1ccccc1)c1ccccc1
active: [1]; at 11.0 µM 70% | [1]; at 33.0 µM 83% | [1]; at 100.0 µM 92% | [2]; at 100.0 µM 86% | [4]; at 11.0 µM 72% | [4]; at 33.0 µM 86% | [4]; [17] 78% | [4]; at 50.0 µM 81.2% | [4]; at 100.0 µM 95% | [5]; at 50.0 µM 83.3%
inactive: [1]; at 1.2 µM 49% | [1]; at 3.7 µM 62% | [2]; at 1.2 µM 31% | [2]; at 3.7 µM 42% | [2]; at 11.0 µM 54% | [2]; at 33.0 µM 61% | [3]; at 1.2 µM 13% | [3]; at 3.7 µM 2% | [3]; at 11.0 µM -4% | [3]; at 33.0 µM 0% | [3]; at 100.0 µM 16% | [4]; at 1.2 µM 50% | [4]; at 3.7 µM 67% | [4]; [16] 48% | [5]; at 1.2 µM 21% | [5]; at 3.7 µM 44% | [5]; [16] 33% | [5]; at 11.0 µM 54% | [5]; at 33.0 µM 64% | [5]; [17] 63%
